Among the data in paper PMC12820563, “FoxP3 forms a head-to-head dimer in vivo and stabilizes its multimerization on adjacent microsatellites” are binding signal values, retold here.

Over roughly 16,000 sequences, “rpm ratio (pull-down/input)” has its median near 0.94; the highest 2% begin near 1.7. Many of the other results were omitted from the sample, so the highest values are more common in it than they were.

The target in the test is T1, MBP-FoxP1dN (Mus musculus, UniProt P58462 326-579).
T1 sequence: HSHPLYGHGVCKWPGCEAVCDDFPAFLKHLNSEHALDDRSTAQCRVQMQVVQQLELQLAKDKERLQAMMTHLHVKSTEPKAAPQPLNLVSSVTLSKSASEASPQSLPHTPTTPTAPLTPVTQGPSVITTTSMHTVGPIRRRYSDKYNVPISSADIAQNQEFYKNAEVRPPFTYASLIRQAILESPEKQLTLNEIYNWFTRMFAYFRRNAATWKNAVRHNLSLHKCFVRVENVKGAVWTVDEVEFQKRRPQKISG
The experiment in a line: PD-seq (MBP pull-down with sequencing); 20 mM Tris-HCl pH 7.5, 100 mM NaCl, 1.5 mM MgCl2, 0.4 uM protein, 0.1 uM dsDNA library, 30 min, room temperature, amylose pull-down; high values mean tight binding. As to conditions: protein: recombinant; tags: His6-MBP; chain copies: 2; dsDNA, one strand shown. The essentials:
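Binding is the reads-per-million enrichment of pull-down relative to input, pooled across replicates. For this, 0.4 µM His6-MBP-tagged mouse FoxP3 or FoxP1 fragment lacking the N-terminus, made in E. coli, was incubated with 0.1 µM Klenow-filled double-stranded degenerate DNA library for 30 min at room temperature in Tris pH 7.5 buffer with NaCl and MgCl2. Complexes bound to amylose resin were washed three times before proteinase K released the DNA for PCR barcoding and Illumina sequencing.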
For the sequence “GATGATTGTTCTCCCAGCTGATGAATTATGTCTGTCGAGTAAACAAATTTTCCTAATCTTTCTGTTCAAGCGCCATCTAC”, the binding signal was 0.913 RPM ratio (pull-down/input).
The same measure for “GATGATTGTTCTCCCAGCTGATGAATTTGTGTTCTCGAGTAAACAAATTTTCCTAATCTTTCTGTTCAAGCGCCATCTAC”: 1.48 RPM ratio (pull-down/input).
The same measure for “GATGATTGTTCTCCCAGCTGATGAATTGCTCTTATCGAGTAAACAAATTTTCCTAATCTTTCTGTTCAAGCGCCATCTAC”: 1.17 RPM ratio (pull-down/input).
The same measure for “GATGATTGTTCTCCCAGCTGATGAATTGTTGGTGTCGAGTAAACAAATTTTCCTAATCTTTCTGTTCAAGCGCCATCTAC”: 1.8 RPM ratio (pull-down/input); for “GATGATTGTTCTCCCAGCTGATGAATTACTGTTTTCGAGTAAACAAATTTTCCTAATCTTTCTGTTCAAGCGCCATCTAC”: 2.6 RPM ratio (pull-down/input).
As for “GATGATTGTTCTCCCAGCTGATGAATTCGCTTAATCGAGTAAACAAATTTTCCTAATCTTTCTGTTCAAGCGCCATCTAC”, the binding signal was 0.936 RPM ratio (pull-down/input).
The same measure for “GATGATTGTTCTCCCAGCTGATGAATTAATTATGTCGAGTAAACAAATTTTCCTAATCTTTCTGTTCAAGCGCCATCTAC”: 1.07 RPM ratio (pull-down/input); for “GATGATTGTTCTCCCAGCTGATGAATTGATCTGATCGAGTAAACAAATTTTCCTAATCTTTCTGTTCAAGCGCCATCTAC”: 0.968 RPM ratio (pull-down/input); for “GATGATTGTTCTCCCAGCTGATGAATTAGACGCGTCGAGTAAACAAATTTTCCTAATCTTTCTGTTCAAGCGCCATCTAC”: 0.99 RPM ratio (pull-down/input).
The same measure for “GATGATTGTTCTCCCAGCTGATGAATTTGTACTATCGAGTAAACAAATTTTCCTAATCTTTCTGTTCAAGCGCCATCTAC”: 1.22 RPM ratio (pull-down/input); for “GATGATTGTTCTCCCAGCTGATGAATTCCTCAGATCGAGTAAACAAATTTTCCTAATCTTTCTGTTCAAGCGCCATCTAC”: 0.761 RPM ratio (pull-down/input); for “GATGATTGTTCTCCCAGCTGATGAATTGAGGTCTTCGAGTAAACAAATTTTCCTAATCTTTCTGTTCAAGCGCCATCTAC”: 0.786 RPM ratio (pull-down/input).
The same measure for “GATGATTGTTCTCCCAGCTGATGAATTTACTAAATCGAGTAAACAAATTTTCCTAATCTTTCTGTTCAAGCGCCATCTAC”: 1.72 RPM ratio (pull-down/input); for “GATGATTGTTCTCCCAGCTGATGAATTACTAACATCGAGTAAACAAATTTTCCTAATCTTTCTGTTCAAGCGCCATCTAC”: 1.77 RPM ratio (pull-down/input).
With “GATGATTGTTCTCCCAGCTGATGAATTCCACCACTCGAGTAAACAAATTTTCCTAATCTTTCTGTTCAAGCGCCATCTAC”, the binding signal is 0.844 RPM ratio (pull-down/input).
Regarding “GATGATTGTTCTCCCAGCTGATGAATTTATTTTCTCGAGTAAACAAATTTTCCTAATCTTTCTGTTCAAGCGCCATCTAC”, the binding signal was 1.77 RPM ratio (pull-down/input).
Under “GATGATTGTTCTCCCAGCTGATGAATTATGAATTTCGAGTAAACAAATTTTCCTAATCTTTCTGTTCAAGCGCCATCTAC” stands 1.03 RPM ratio (pull-down/input).
For the sequence “GATGATTGTTCTCCCAGCTGATGAATTCTGTATTTCGAGTAAACAAATTTTCCTAATCTTTCTGTTCAAGCGCCATCTAC”, the binding signal is 1.18 RPM ratio (pull-down/input).
Under “GATGATTGTTCTCCCAGCTGATGAATTCTCGCGCTCGAGTAAACAAATTTTCCTAATCTTTCTGTTCAAGCGCCATCTAC” stands 0.835 RPM ratio (pull-down/input).
Under “GATGATTGTTCTCCCAGCTGATGAATTAAAGGTTTCGAGTAAACAAATTTTCCTAATCTTTCTGTTCAAGCGCCATCTAC” stands 0.867 RPM ratio (pull-down/input); under “GATGATTGTTCTCCCAGCTGATGAATTTGTGTGATCGAGTAAACAAATTTTCCTAATCTTTCTGTTCAAGCGCCATCTAC”, 1.3 RPM ratio (pull-down/input).
Under “GATGATTGTTCTCCCAGCTGATGAATTCGTCAGTTCGAGTAAACAAATTTTCCTAATCTTTCTGTTCAAGCGCCATCTAC” stands 0.905 RPM ratio (pull-down/input); under “GATGATTGTTCTCCCAGCTGATGAATTTCTGTGTTCGAGTAAACAAATTTTCCTAATCTTTCTGTTCAAGCGCCATCTAC”, 1.23 RPM ratio (pull-down/input); under “GATGATTGTTCTCCCAGCTGATGAATTTAGTGAATCGAGTAAACAAATTTTCCTAATCTTTCTGTTCAAGCGCCATCTAC”, 0.958 RPM ratio (pull-down/input).
“GATGATTGTTCTCCCAGCTGATGAATTCTATTCATCGAGTAAACAAATTTTCCTAATCTTTCTGTTCAAGCGCCATCTAC”: the binding signal was 0.915 RPM ratio (pull-down/input).
The same measure for “GATGATTGTTCTCCCAGCTGATGAATTATTTATATCGAGTAAACAAATTTTCCTAATCTTTCTGTTCAAGCGCCATCTAC”: 1.75 RPM ratio (pull-down/input); for “GATGATTGTTCTCCCAGCTGATGAATTTACAATATCGAGTAAACAAATTTTCCTAATCTTTCTGTTCAAGCGCCATCTAC”: 1.63 RPM ratio (pull-down/input); for “GATGATTGTTCTCCCAGCTGATGAATTATTGATATCGAGTAAACAAATTTTCCTAATCTTTCTGTTCAAGCGCCATCTAC”: 1.53 RPM ratio (pull-down/input).
The same measure for “GATGATTGTTCTCCCAGCTGATGAATTATCCCTGTCGAGTAAACAAATTTTCCTAATCTTTCTGTTCAAGCGCCATCTAC”: 0.907 RPM ratio (pull-down/input); for “GATGATTGTTCTCCCAGCTGATGAATTCCTTAGATCGAGTAAACAAATTTTCCTAATCTTTCTGTTCAAGCGCCATCTAC”: 0.924 RPM ratio (pull-down/input).
On to “GATGATTGTTCTCCCAGCTGATGAATTCTACCCCTCGAGTAAACAAATTTTCCTAATCTTTCTGTTCAAGCGCCATCTAC”, for which the binding signal is 0.797 RPM ratio (pull-down/input).
